# Measured values published in PubChem BioAssay (Tox21).
# Records with an inconclusive call do not appear. Where a call stands in place of a potency, no number is given. Values without a mark were called inactive. The source made the active and inactive calls. Calls follow the shape of the full dose curve.
# Experiment: qHTS assay for small molecule agonists of the antioxidant response element (ARE) signaling pathway - cell viability counter screen (AID 743203); also: nearly all actives have a fitted effect of over 55% in size
# Conditions: ARE-bla HepG2 viability, CellTiter-Glo luminescence, 16 h; series mostly up to 73.3 µM
# From the text: National Center for Advancing Translational Sciences [NCATS]
# NIH Chemical Genomics Center [NCGC]
# U.S. Environmental Protection Agency [EPA]
# National Institutes of Environmental Health Sciences [NIEHS]
# National Toxicology Program [NTP]
# U.S. Food and Drug Administration [FDA]
# Oxidative stress has been implicated in the pathogenesis of a variety of diseases ranging from cancer to neurodegeneration. The antioxidant response element (ARE) signaling pathway plays an important role in the amelioration of oxidative stress. The CellSensor ARE-bla HepG2 cell line (Invitrogen) can be used for analyzing the Nrf2/antioxidant response signaling pathway. Nrf2 (NF-E2-related factor 2) and Nrf1 are transcription factors that bind to AREs and activate these genes. The CellSensor ARE-bla Hep G2 cell line contains a beta-lactamase reporter gene under control of the Antioxidant Response Element (ARE) stably integrated into HepG2 cells. The activation of the report gene under culture conditions can be detected by fluorescence intensity. This cell line has been used to screen the Tox21 10K compound library to identify agonists that induce oxidative stress. The cytotoxicity of the Tox21 compound library against the ARE-bla cell line was tested in parallel by measuring the cell viability using CellTiter-Glo assay (Promega, Madison, WI) in the same wells.
# Tox21 Assay Protocol Summary:
# ARE-bla HepG2 cells were dispensed at 2,000 cells/5 ul/well in 1536-well white wall/solid bottom plates using a Multidrop Combi (ThermoFisher Scientific, Waltham, MA) dispenser. After the assay plates were incubated at 37C/5% CO2 for 5 hrs, 23 nL of compounds dissolved in DMSO, positive controls or DMSO only was transferred to the assay plate by a pintool work station (Kalypsys, San Diego, CA). The plates were incubated at 37C/5% CO2 for 16 hrs, followed by addition of 4 ul/well of CellTiter-Glo reagent into the assay plates using a Flying Reagent Dispenser (Aurora Discovery, San Diego, CA). After 30 min incubation at room temperature, the luminescence intensity in the assay plates was measured using a ViewLux (PerkinElmer, Shelton, CT) plate reader.
# Potency is read from the fitted curve at half-maximal effect.
Structure (SMILES),Potency,"viability change, negative = cytotoxic"
Cc1c2ccccc2c(C)c2c1ccc1ccccc12,24.3 µM (active),
Cc1ccc(-c2ccccc2)cc1,inactive,
O[C@@H]([C@H](O)[C@H](O)CBr)[C@H](O)CBr,inactive,
FC(F)(F)c1cccc(Cl)c1,inactive,
CC[N+](CC)(CC)CCOC(=O)C(C1CCCC1)C1CCCC1,inactive,
CCOC(=O)NNc1ccc(N(CC)CC(C)O)nn1 (stereo not given),inactive,
O=C1C(c2[nH]c3ccc(S(=O)(=O)O)cc3c2O)=Nc2ccc(S(=O)(=O)O)cc21,inactive,
CCc1ccc(Br)cc1,inactive,
CCCNCCC,inactive,
O=c1c(O)c(-c2ccc(O)cc2O)oc2cc(O)cc(O)c12,inactive,
c1ccsc1,inactive,
C/C=C/C=C/COC(=O)C(C)C,inactive,
C=Cc1ccccc1C=C,inactive,
OC[C@@H](O)[C@@H](O)CO,inactive,
Cc1c(N)cccc1C(F)(F)F,inactive,
Cc1ccc(C)cc1,inactive,
C=C(C)c1cccc(C(=C)C)c1,inactive,
Cc1nc(-c2ccc(Cl)cc2)oc1COC(C)(C)C(=O)O,inactive,
CCN(CCN)c1cccc(C)c1,inactive,
CC(C)CCOC(=O)/C=C/c1ccccc1,inactive,

Structure (SMILES),Potency,"viability change, negative = cytotoxic"
Cc1ccc(O)c(O)c1,inactive,
c1ccc(SSc2ccccc2)cc1,inactive,
CC(C)(C)CC(C)(C)c1ccc(Nc2ccc(C(C)(C)CC(C)(C)C)cc2)cc1,,7.42% [at 8.36 µM]
CC(C)NC[C@@H](O)COc1ccc(CC(N)=O)cc1,inactive,
Nc1nc2c(ncn2COCCO)c(=O)[nH]1,inactive,
CN1CCN(Cc2cc(-c3ccc4[nH]c(=O)oc4c3)co2)[C@@H](c2ccc(F)cc2)C1,inactive,
CC/C=C\CCCCCO,inactive,
COc1cc(/C=C/c2ccccc2)oc(=O)c1,inactive,
CN1CCC[C@@H]1CCO[C@](C)(c1ccccc1)c1ccc(Cl)cc1,29.8 µM (active),
C=CC(=O)OCCOC(=O)C=C,inactive,
CC(C(=O)O)c1ccc2c(c1)[nH]c1ccc(Cl)cc12 (stereo not given),inactive,
CCC(C)[O-].CCC(C)[O-].CCOC(=O)/C=C(/C)[O-].[Al+3],inactive,
Cc1cc(=O)oc2cc(O)cc(O)c12,inactive,
CCOc1ccc2ccccc2c1C(=O)N[C@@H]1C(=O)N2[C@@H]1SC(C)(C)[C@@H]2C(=O)O,inactive,
O=C(O)O,,6.5% [at 8.36 µM]
Nc1ccc(NCCO)c([N+](=O)[O-])c1,inactive,
CN(C)Cc1cc(C(C)(C)C)c(O)c(C(C)(C)C)c1,inactive,
CC(C)=CCNc1ncnc2c1ncn2[C@@H]1O[C@H](CO)[C@@H](O)[C@H]1O,5.96 µM (active),
O=C1OC2(c3ccc(O)cc3Oc3cc(O)ccc32)c2ccc(N=C=S)cc21,inactive,
O=C(/C=C/c1ccc(O)c(O)c1)O[C@@H](C(=O)O)[C@@H](OC(=O)/C=C/c1ccc(O)c(O)c1)C(=O)O,inactive,
